Source: PubChem
Hits are enriched below; roughly 1.9% of the tested compounds scored in any of these assays.
S1P3 antag: S1P3 receptor antagonists, primary screen, cell-based; Sphingosine 1-phosphate receptor 3 (Homo sapiens), Q99500; CHO S1P3 NFAT-BLA reporter, FRET fluorescence, antagonist mode; inhibition, % at 4.98 µM; 170,000 tested, 0.27% active; AID 485, 2006;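 active = inhibition above the plate cutoff, the mean inhibition of test wells on that plate plus 3 SD, cut at about 28% in these data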;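 note: cells challenged with S1P at its EC80 of 0.8 µM; blue over green emission ratio from cleaved BLA substrate after 4 h stimulation; 0% = S1P-stimulated wells and 100% = unstimulated DMSO-only wells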
Target sequence (Q99500 whole entry, looked up): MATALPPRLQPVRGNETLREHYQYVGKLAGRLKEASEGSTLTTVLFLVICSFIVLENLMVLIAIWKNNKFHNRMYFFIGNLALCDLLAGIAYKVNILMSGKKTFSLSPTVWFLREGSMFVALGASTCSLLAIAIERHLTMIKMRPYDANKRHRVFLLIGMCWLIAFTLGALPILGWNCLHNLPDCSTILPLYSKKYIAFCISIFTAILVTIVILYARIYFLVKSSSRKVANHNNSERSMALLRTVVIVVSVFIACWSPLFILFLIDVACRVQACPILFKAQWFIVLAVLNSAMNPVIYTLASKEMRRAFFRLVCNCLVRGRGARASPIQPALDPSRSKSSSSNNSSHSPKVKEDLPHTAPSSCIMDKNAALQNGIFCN
PGE2 EP2 inh: human EP2 receptor antagonists, primary screen, TR-FRET cAMP, C6 glioma cells. 260,000 tested, 0.52% active. inhibition, % at 25 µM. Prostaglandin E2 receptor EP2 subtype (Homo sapiens), P43116. C6 glioma cells expressing human EP2; cells stimulated with saturating PGE2;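 active = percent inhibition above 40 after rounding to a whole number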;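 note: rat C6 glioma host cells with rolipram phosphodiesterase inhibitor present; the protocol text gives 20 µM as final concentration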
S1P4 agonist: S1P4 receptor agonists, primary screen, cell-based. S1P4-expressing cell line, agonist reporter assay. activation, % at 4.98 µM. 220,000 tested, 0.35% active. AID 1509, 2009; in the data active = activation above about 11%;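 note: 0% = DMSO vehicle and 100% = reference agonist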
S1P4 antag: S1P4 receptor antagonists, primary screen, cell-based | S1P4-expressing cells, antagonist mode, reporter read-out | 220,000 tested, 0.26% active | inhibition, % at 4.98 µM | Sphingosine 1-phosphate receptor 4 (Homo sapiens), O95977; in the data active = inhibition above about 29%;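 note: 0% = wells stimulated with agonist and 100% = vehicle wells without agonist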
EP2 mod: EP2 receptor modulators, cAMP readout, primary screen, cell-based, HTRF cAMP, PGE2 stimulation; Prostaglandin E2 receptor EP2 subtype (Homo sapiens), P43116; EP2-expressing cells, cAMP HTRF FRET, PGE2 co-stimulation; induction, % at 25 µM; 260,000 tested, 0.83% active; AID 940, 2007;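 active = compounds whose cAMP rise, as percent of the full-agonist control response, exceeds 60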;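 note: rat C6 glioma line stably carrying human EP2 under a CMV promoter; the protocol text gives 20 µM as final concentration; 100% = response of wells given 1 µM PGE2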
Pf gamet viab: late stage P. falciparum gametocyte viability inhibitors, primary screen, ATP luminescence, HTS; inhibition, % at 10.9 µM; 150,000 tested, 0.065% active; P. falciparum stage V gametocytes, 24 h;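 active = inhibition above the mean plus 3 SD of compounds within the control limits, set per campaign, cut at about 38% in these data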;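 note: 0% = DMSO wells and 100% = medium only without gametocytes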
Starred values were filed as active, the others as inactive; x = no result given; ! = not confirmed by another sample.

SMILES	S1P3 antag	PGE2 EP2 inh	S1P4 agonist	S1P4 antag	EP2 mod	Pf gamet viab
NCc1c(O)ccc2ccccc12	-3.7	8.2	1.6	-5.7	-27.1	x
COC(=O)c1c(NC(=O)c2cc(OC)c(OC)c(OC)c2)sc(C(=O)N2CCOCC2)c1C	x	8.0	x	x	-21.1	x
CC(=O)C1=C(C)NC(SCC(=O)c2ccc(Cl)cc2)=C(C#N)C1c1ccco1 (stereo not drawn)	23.4	5.0	1.6	6.0	-1.5	x
Cc1cc(C)c2cc(CN(Cc3ccc4c(c3)OCO4)C(=O)Nc3ccccc3Cl)c(=O)[nH]c2c1	x	30.5	x	x	17.8	x
CC1CCCN(C(=O)CSc2nc(-c3cccs3)cc(C(F)(F)F)n2)C1 (stereo not drawn)	x	8.2	x	x	22.9	x
CN1CCN(CCCNC(=O)c2ccc(/C=C3\Sc4ccccc4N(Cc4ccccc4F)C3=O)cc2)CC1	-6.3	88.0*	2.4	2.8	-45.1	7.7
OC(CN1CCC2(CC1)CC(O)c1ccc3ccccc3c1O2)c1ccc(Cl)cc1 (stereo not drawn)	x	49.9*	x	x	-86.0	x
N=C(N)S[C@@H]1c2ccccc2-c2cc([N+](=O)[O-])ccc21	x	47.9*	x	x	-51.2	x
COc1ccc(OC)c(C2NC(=O)C(C#N)=C(S)N2c2ccc(C)cc2)c1 (stereo not drawn)	x	9.0	x	x	-26.2	x
CN(C)c1ccc(-n2cccc2/C=C/[N+](=O)[O-])cc1	2.3	26.1	1.5	21.4	-85.5	16.9
COC(=O)[C@H]1[C@@H]2C[C@H]3c4[nH]c5ccccc5c4CCN3C[C@H]2CC[C@@H]1OS(=O)(=O)O	x	48.2*	x	x	10.4	x
COCCN=c1scc(-c2cccs2)n1/N=C/c1ccc(O)c(O)c1O	-8.6	18.6	13.3*	-15.8	8.6	25.3
Cc1ccc2cc(CN(Cc3ccco3)C(=S)NCc3ccco3)c(=O)[nH]c2c1	x	6.1	x	x	-26.0	x
O=C(Cc1ccc(F)cc1)N1CCC(c2ccc3c(c2)OCO3)CC1	x	x	x	x	-18.9	x
CCCCc1ccc(Nc2nc(CCC)cc(=O)[nH]2)cc1	31.1	11.1	1.2	-5.0	60.6*	15.4
Cc1ccc(C)c2nc(SCC(=O)Nc3nccs3)c(C#N)cc12	x	25.8	x	x	69.8*	x
O=C(N/N=C/c1ccc(-c2ccccc2Cl)o1)c1ccccc1	7.0	11.4	0.1	-7.2	-55.8	8.6
COc1ccc(C(C)=O)cc1CSc1nc2ccccc2c(=O)n1-c1ccccc1	-21.5	7.0	-0.3	-13.0	64.0*	-6.5
Clc1ccc(CSc2ncnc3c2ncn3[C@@H]2CCCCO2)cc1	x	44.5*	x	x	-3.2	x
O=C(Nc1ccc(CN2CCOCC2)cc1)c1ccc(-c2cc(Cl)ccc2Cl)o1	x	59.2*	1.8	4.1	-39.3	9.6
c1ccc2c(c1)nc(N1CCCCC1)c1ccccc12	-2.6	10.0	-2.3	-10.7	67.6*	1.3
Cc1nc2ccccc2c(=O)n1NC(=O)c1c(O)c2ccccc2n(C)c1=O	73.2*	x	x	x	x	x
N=c1oc2cc(O)ccc2cc1C(=O)Nc1ccccn1	-72.1	12.7	73.7*	-52.3	-36.1	x
CCC(C)Sc1nc2c(c(=O)[nH]c(=O)n2C)n1Cc1ccc(Cl)cc1 (stereo not drawn)	1.4	6.9	2.3	-16.0	51.2	-12.5
CCOC(=O)N1CCN(S(=O)(=O)c2ccc(C(=O)Nc3nnc(C)o3)cc2)CC1	10.9	8.6	-0.2	-14.1	23.7	-19.6
SMILES	S1P3 antag	PGE2 EP2 inh	S1P4 agonist	S1P4 antag	EP2 mod	Pf gamet viab
Cc1nc(C/C(=N\Nc2ccccc2)c2ccc(O)cc2O)cs1	-0.7	3.3	-0.2	-24.4	64.3*	x
Cc1ccc(C(=O)n2c3ccccc3c3ccccc32)cc1	x	14.5	0.3	-17.3	63.7*	-13.4
CC(C)COC(=O)CNc1n[nH]c(=S)[nH]c1=O	x	133.3*	3.4	2.5	-17.6	4.2
O=C1/C(=C/c2ccncc2)SC(=S)N1Cc1ccccc1	9.1	44.4*	0.5	17.5	-22.5	4.8
CC1(C(=O)N2CCN(S(=O)(=O)c3ccc(F)c(F)c3)CC2)CCCO1 (stereo not drawn)	x	9.5	x	x	-14.2	x
CCn1c(=O)/c(=C2/Sc3ccc(OC)cc3N2C)s/c1=C1/C(=O)N(C)C(=S)N1C	x	9.3	x	x	-9.9	x
Nc1ncnc2c1ncn2C1CCCO1 (stereo not drawn)	x	23.6	x	x	-48.1	x
CC(C)C(C(=O)NCc1ccco1)N(C(=O)CNS(=O)(=O)c1ccc(Cl)cc1)C1CCCC1 (stereo not drawn)	14.3	7.6	11.3*	8.3	4.0	22.2
COC(=O)c1sc(-c2ccc(Cl)cc2)cc1NC(=O)c1ccccc1C(=O)O	-2.5	52.8*	2.4	3.1	-17.6	0.7
O=c1[nH]c2ccc(S(=O)(=O)Nc3ccc(-c4nnc5n4CCCCC5)cc3)cc2o1	65.8*	8.0	-0.8	-0.8	-1.5	0.7
CCc1ccc2nc(SCC(=O)NCC3CCCO3)c(C#N)cc2c1 (stereo not drawn)	-11.0	6.3	0.8	-14.1	-26.2	x
Cc1cc(C)c2c(SCc3ccc(Cl)cc3Cl)nc(N)nc2n1	x	47.1*	x	x	-0.6	x
C#CCOc1ccc(C2C3=C(CCCC3=O)NC3=C2C(=O)CCC3)cc1OC	x	17.3	x	x	3.7	x
Cc1sc2ncn(C(C)C(=O)O)c(=O)c2c1-c1ccc(F)cc1 (stereo not drawn)	x	7.1	x	x	-11.0	x
O=C(O)C1Cc2ccccc2CN1S(=O)(=O)c1ccc(F)cc1 (stereo not drawn)	x	8.4	x	x	-4.8	x
COc1cc(/C=C2\SC(=S)N(NS(=O)(=O)c3ccc(C)cc3)C2=O)ccc1O	2.4	40.7*	-1.0	-19.1	-51.0	8.2
O=C(Cn1ncc2cccn2c1=O)Nc1ccccc1N1CCOCC1	x	3.1	x	x	-9.1	x
CC(=O)[C@@]1(O)CCC2C3CCC4=CC(=O)CC[C@]4(C)C3CC[C@@]21C (stereo partly drawn)	x	11.1	x	x	11.2	x
CCCn1c(SCC(=O)Nc2ccccc2N2CCCCC2)nc2c1c(=O)n(C)c(=O)n2C	-2.8	21.9	0.5	8.1	78.4*!	x
CCn1c(=O)c2ccccc2n2c(SCC(=O)N3CCOCC3)nnc12	x	8.0	x	x	6.7	x
Cc1cc(-c2ccc(Cl)cc2)c(C#N)c(N)n1	x	50.6*	-2.2	-16.0	13.6	-8.1
O=C(O)c1cccc(N/N=C/C2=C(Cl)c3cc(Cl)ccc3SC2)c1	-9.2	9.4	0.0	0.9	62.7*	-5.2
CC(=O)C1=C(C)Nc2ncnn2C1c1ccc(Cl)cc1 (stereo not drawn)	80.8*	7.7	4.5	-4.8	-12.6	x
CCc1[nH]nc2c1C(c1cccc(F)c1)C(C#N)=C(N)O2 (stereo not drawn)	x	8.8	x	x	-26.9	x
COc1ccc(NC(=O)CSc2nnc(Cc3cccs3)n2-c2ccc(C)cc2)cc1	x	2.8	-2.4	8.8	13.1	x
